Consider eleven molecules from ChEMBL document CHEMBL3988442, “University of Dundee, Small-Polar-MMV Screening Library” (2021).

Common to all, as to set-up: scale not given: direction of the effect not stated beside the values
The target of assay [1] is Protein translocase subunit SecA (Escherichia coli (strain K12)) (UniProt P10408). In words: Assay to Identify E. coli SecA ATPase Inhibitors. Type of assay: functional. Conditions: 30 µM.
Assay [2] deals with T1, Ubiquitin-activating enzyme e1, putative (Leishmania donovani (strain BPK282A1)) (UniProt E9BSI1).
T1 sequence (whole entry): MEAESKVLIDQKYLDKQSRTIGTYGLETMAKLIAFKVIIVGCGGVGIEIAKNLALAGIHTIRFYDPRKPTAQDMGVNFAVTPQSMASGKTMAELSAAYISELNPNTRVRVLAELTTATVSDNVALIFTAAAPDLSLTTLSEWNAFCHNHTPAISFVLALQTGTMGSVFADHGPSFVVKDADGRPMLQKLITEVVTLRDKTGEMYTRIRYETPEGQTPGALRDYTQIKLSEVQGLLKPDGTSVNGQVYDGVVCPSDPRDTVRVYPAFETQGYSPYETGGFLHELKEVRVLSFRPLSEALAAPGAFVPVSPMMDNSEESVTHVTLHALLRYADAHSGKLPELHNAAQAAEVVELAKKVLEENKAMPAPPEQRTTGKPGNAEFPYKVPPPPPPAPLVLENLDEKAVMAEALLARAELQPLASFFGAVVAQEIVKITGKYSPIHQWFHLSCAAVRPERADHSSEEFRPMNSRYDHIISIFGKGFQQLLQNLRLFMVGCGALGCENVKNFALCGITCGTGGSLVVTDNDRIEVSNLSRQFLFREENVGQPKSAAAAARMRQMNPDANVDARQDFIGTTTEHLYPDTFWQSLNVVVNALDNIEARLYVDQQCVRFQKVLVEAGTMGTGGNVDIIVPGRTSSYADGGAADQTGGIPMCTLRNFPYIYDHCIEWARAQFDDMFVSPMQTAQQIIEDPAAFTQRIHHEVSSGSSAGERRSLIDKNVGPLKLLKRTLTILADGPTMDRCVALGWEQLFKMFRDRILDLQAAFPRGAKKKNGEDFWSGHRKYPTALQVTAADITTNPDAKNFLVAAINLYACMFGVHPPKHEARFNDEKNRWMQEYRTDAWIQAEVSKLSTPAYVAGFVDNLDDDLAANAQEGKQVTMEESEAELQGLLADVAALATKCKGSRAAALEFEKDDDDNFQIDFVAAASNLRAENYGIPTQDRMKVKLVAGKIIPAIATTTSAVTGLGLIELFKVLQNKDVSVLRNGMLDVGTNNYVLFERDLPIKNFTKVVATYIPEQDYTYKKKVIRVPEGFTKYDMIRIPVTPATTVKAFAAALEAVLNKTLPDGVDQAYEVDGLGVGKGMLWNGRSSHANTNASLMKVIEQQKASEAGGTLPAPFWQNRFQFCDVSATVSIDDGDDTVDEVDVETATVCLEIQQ
The assay is described as follows: Leishmania donovani Ubiquitin Activating Enzyme (LdE1). Type of assay: functional. Conditions: 30 µM.

For assay [3], the target named is AMP-activated protein kinase, AMPK (Homo sapiens) (UniProt P54646+O43741+P54619+Q9UGJ0+Q9Y478+Q13131+Q9UGI9). The assay is described as follows: AMP-dependent Kinase enzyme assay. An in vitro enzyme assay that detects ADP turnover that is directly proportional to AMPK activity. This uses naive AMPK that is activated during the assay with MK-8722. Type of assay: functional. Conditions: 30 µM.

In assay [4] the target is Sialic acid-binding Ig-like lectin 9 (Homo sapiens) (UniProt Q9Y336). In words: Hs-Siglec9 ALPHAscreen SOP 20170721. Conditions: 10 µM. A general note: In Alpha technology, singlet oxygen from a donor bead excites a nearby acceptor bead.
In assay [5] the test system is Trypanosoma cruzi. The assay is described as follows: Trypanosoma cruzi phosphomannomutase and mannose-1-phosphate guanylyltransferase assay. Type of assay: functional. Conditions: 10 µM.
Assay [6] concerns the target T2, Arginase-2, mitochondrial (Homo sapiens) (UniProt P78540).
T2 sequence (whole entry): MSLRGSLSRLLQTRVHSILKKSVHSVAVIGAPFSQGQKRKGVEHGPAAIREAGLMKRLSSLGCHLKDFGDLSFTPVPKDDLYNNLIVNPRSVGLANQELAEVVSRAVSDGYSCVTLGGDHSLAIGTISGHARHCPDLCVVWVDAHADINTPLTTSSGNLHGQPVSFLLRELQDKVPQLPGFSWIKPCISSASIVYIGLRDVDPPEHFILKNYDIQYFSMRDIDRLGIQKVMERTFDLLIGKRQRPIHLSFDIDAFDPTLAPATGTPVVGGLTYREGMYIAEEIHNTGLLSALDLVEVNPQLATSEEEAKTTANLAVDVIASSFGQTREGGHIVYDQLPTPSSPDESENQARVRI
The assay is described as follows: in vitro enzyme assay to detect the production of urea directly proportional to the activity of Arginase II. Also: in the data most compounds retested in dose-response had high values. Type of assay: functional. Conditions: 33.3 µM.

Assay [7] deals with T3, Proteasome subunit beta (Trypanosoma cruzi) (UniProt O96673).
T3 sequence (whole entry): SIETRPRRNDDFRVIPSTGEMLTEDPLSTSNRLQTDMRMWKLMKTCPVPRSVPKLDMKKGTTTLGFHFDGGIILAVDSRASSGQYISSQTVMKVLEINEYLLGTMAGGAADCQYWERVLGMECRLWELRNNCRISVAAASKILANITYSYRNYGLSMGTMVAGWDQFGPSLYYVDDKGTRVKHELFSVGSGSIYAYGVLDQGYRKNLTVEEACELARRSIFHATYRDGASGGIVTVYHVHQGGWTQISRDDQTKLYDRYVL
The assay is described as follows: Trypanosoma cruzi proteasome chymotrypsin-like activity (TcProtChymo) assay. Also: in the data most compounds retested in dose-response had high values. Conditions: 9.37 µM. Type of assay: functional.

Assay [8] is filed under the species Homo sapiens. The assay is described as follows: To identify inhibition of the IFN signalling (Jak-Stat) pathway via expression of an eGFP reporter gene under the control of an IFN-stimulated response element (ISRE) containing MxA promoter. Type of assay: functional. To be noted: 30 µM. For orientation: Reporter assays use an easily measured gene product as a stand-in for the process of interest.

Assay [9] deals with T4, Tyrosyl-tRNA synthetase, putative (Trypanosoma cruzi (strain CL Brener)) (UniProt Q4DSP6).
T4 sequence (whole entry): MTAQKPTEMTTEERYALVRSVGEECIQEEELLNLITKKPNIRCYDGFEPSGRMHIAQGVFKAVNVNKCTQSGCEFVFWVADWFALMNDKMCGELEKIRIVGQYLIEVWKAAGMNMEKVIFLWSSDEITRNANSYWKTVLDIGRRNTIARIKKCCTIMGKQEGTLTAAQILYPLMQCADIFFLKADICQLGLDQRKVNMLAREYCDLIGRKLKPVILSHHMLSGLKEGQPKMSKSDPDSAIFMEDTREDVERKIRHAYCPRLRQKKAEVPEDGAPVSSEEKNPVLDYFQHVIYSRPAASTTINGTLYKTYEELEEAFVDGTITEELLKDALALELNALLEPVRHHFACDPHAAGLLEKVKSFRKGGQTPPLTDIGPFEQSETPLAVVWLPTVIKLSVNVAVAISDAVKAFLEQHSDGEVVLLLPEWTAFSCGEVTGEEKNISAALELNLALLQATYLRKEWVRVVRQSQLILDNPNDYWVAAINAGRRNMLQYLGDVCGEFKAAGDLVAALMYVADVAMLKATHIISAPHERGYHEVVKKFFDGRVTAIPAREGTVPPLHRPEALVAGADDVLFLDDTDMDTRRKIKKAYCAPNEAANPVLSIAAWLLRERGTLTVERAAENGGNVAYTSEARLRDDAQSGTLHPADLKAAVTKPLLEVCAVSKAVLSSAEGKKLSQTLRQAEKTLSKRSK
The assay is described as follows: Trypanosoma cruzi tyrosyl tRNA synthetase (TcYRS) _High Tyrosine SOP. Also: in the data most compounds retested in dose-response had high values. Type of assay: functional. Conditions: 30 µM.

The target of assay [10] is T4, Tyrosyl-tRNA synthetase, putative (Trypanosoma cruzi (strain CL Brener)). In words: Trypanosoma cruzi tyrosyl tRNA synthetase (TcYRS) SOP. Type of assay: functional. Conditions: 30 µM.
Assay [11] deals with Chromo domain-containing protein 1 (Saccharomyces cerevisiae (strain ATCC 204508 / S288c) (Baker's yeast)) (UniProt P32657). The assay is described as follows: ScCHD-1 Enzyme Inhibition Assay. Also: in the data most compounds retested in dose-response had high values. Conditions: 30 µM. Type of assay: functional.

SMILES strings stand for the structures. For some of these results: Potency and affinity values are given separately.

Sequence of Sialic acid-binding Ig-like lectin 9 (Homo sapiens) (Q9Y336 whole entry): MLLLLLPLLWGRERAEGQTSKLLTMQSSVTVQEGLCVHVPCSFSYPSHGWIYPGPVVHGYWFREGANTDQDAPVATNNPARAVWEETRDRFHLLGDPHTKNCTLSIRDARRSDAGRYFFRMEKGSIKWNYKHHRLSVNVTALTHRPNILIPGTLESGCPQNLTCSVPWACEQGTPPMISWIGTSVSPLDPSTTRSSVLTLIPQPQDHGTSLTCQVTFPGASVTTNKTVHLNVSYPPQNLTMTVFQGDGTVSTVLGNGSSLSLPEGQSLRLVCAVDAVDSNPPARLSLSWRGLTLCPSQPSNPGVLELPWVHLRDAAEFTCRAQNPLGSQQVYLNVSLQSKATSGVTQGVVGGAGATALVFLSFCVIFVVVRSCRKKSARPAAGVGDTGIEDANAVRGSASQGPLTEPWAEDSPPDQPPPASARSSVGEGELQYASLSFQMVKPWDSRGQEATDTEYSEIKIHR
Sequence of Chromo domain-containing protein 1 (Saccharomyces cerevisiae (strain ATCC 204508 / S288c) (Baker's yeast)) (P32657 whole entry, the tested form may be a part): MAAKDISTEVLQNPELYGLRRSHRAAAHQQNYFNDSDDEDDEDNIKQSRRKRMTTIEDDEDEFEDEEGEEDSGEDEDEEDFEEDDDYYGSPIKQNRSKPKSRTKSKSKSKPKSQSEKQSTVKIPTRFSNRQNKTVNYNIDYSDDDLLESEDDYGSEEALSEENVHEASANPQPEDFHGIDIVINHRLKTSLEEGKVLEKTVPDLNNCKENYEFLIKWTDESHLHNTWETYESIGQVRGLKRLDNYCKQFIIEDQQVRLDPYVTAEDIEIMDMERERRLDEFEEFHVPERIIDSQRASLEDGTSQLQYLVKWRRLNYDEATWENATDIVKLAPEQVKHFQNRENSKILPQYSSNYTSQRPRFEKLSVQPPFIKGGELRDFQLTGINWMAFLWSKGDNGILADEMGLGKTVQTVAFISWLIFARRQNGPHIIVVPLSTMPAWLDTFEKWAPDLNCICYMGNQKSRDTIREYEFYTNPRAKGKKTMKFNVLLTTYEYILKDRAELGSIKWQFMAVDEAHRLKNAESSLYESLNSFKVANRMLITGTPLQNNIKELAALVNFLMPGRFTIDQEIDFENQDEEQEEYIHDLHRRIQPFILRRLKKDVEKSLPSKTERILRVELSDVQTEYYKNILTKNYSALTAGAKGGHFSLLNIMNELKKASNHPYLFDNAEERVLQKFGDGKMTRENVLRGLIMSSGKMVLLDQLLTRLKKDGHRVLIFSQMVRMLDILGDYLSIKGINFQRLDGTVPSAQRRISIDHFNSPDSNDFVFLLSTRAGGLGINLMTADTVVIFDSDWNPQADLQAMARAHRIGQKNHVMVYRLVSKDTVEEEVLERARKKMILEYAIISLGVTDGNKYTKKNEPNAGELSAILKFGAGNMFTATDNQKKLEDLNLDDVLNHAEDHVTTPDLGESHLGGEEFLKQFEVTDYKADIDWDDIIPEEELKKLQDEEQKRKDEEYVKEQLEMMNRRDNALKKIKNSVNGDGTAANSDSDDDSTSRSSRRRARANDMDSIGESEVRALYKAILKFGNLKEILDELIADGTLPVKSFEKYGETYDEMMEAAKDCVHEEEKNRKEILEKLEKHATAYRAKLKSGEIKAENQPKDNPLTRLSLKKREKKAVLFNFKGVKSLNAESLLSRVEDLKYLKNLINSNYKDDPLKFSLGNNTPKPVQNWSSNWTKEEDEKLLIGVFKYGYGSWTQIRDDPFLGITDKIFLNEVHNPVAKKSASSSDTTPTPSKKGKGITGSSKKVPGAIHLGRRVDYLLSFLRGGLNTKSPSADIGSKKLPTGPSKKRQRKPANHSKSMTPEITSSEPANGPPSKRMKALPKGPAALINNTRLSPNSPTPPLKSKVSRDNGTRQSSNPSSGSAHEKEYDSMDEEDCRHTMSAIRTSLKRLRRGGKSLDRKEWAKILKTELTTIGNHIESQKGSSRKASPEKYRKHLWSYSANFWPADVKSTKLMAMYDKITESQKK
Sequence of Protein translocase subunit SecA (Escherichia coli (strain K12)) (P10408 whole entry): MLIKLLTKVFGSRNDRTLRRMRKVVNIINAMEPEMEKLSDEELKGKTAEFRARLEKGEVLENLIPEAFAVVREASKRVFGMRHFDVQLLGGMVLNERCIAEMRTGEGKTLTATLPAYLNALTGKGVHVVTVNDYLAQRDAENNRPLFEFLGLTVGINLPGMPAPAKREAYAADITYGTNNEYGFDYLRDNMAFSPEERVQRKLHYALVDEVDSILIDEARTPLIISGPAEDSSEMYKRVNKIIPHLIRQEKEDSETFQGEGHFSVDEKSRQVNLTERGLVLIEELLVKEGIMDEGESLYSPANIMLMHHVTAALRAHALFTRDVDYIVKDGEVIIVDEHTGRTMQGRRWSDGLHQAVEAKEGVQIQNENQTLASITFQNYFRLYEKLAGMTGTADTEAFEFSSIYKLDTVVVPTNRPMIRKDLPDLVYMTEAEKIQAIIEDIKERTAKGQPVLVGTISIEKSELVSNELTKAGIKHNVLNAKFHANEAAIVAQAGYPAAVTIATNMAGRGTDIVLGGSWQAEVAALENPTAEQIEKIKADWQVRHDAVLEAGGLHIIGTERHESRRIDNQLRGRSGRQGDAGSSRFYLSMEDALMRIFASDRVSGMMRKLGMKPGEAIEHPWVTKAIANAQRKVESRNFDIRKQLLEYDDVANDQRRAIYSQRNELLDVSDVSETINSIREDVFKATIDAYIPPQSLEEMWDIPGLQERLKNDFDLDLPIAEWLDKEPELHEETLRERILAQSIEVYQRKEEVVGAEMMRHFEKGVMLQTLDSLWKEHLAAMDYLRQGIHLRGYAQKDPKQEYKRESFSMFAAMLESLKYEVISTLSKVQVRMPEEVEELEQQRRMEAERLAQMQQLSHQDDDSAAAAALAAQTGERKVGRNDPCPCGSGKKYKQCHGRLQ

Take `Cc1nn(C)c(C)c1C1CCCN1Cc1cccc(C(N)=O)c1` (stereo unspecified): the Percent Effect was 2.51% in assay [1]; 0% in [2]; -3.2% in assay [3]; 12.2% in assay [4]; -4.63% in assay [5]; 3.04% in [6]. Also, the Percent Effect in [7] was 9.26%; in [8], 8.29%; in assay [9], 2.46%; in [10], -1.27%; in [11], 0.624%.

As for `Nc1nccc(N2CCC(Cc3ccccc3Cl)(C(=O)O)CC2)n1`, the Percent Effect is -1.91% in assay [1]; 16.2% in assay [2]; -3.46% in assay [3]; 22.5% in assay [4]; 6.56% in [5]; 9.52% in [6]. Besides, the Percent Effect in assay [7] is 18.1%; in assay [8] it was -0.891%; in [9], 5.82%; in assay [10], 21.9%; in assay [11], -7.9%.

As for `c1ccc(Cn2cc3c(n2)C(COCC2CC2)OCC3)nc1` (stereo unspecified), the Percent Effect in assay [1] was 3.09%; in assay [2], 10.4%; in [3], -0.118%; in assay [4] it was -14.8%; in assay [5], -4.24%; in assay [6], 3.23%. The Percent Effect in assay [7] was 12.4%; in assay [8] it was 8.69%; in assay [9], 1.06%; in assay [10] it was 6.41%; in assay [11] it was -7.74%.

Regarding `CC(C)CN1CCC(NC(=O)c2ccc(F)cc2I)CC1`, the Percent Effect in assay [1] is -4.38%; in assay [2], 23.6%; in assay [3], -16%; in assay [4], 29.2%; in assay [5], 7.48%; in [6], 39.7%. The Percent Effect was 8.6% in [7]; -5.59% in [8]; 4.21% in [9]; 17.9% in [10]; -10.3% in [11].

With `COCCC(=O)N1CC2(CCN(Cc3ccoc3)C2)C1`, the Percent Effect was -1.14% in assay [1]; 13.3% in [2]; 3.09% in assay [3]; -10.1% in assay [4]; -6.69% in [5]; 5.36% in assay [6]. The Percent Effect is 17.7% in assay [7]; 9.94% in [8]; 4.25% in assay [9]; 1.28% in [10]; -1.88% in assay [11].

As to `CN(C)CCO[C@@H]1CC[C@H]2[C@H]1OCCN2C(=O)CCc1ccccc1`, the Percent Effect in assay [1] is -1.21%; in assay [2] it was 2.67%; in [3] it was -7.4%; in [4] it was -1.11%; in [5], -2.7%; in assay [6], -57.5%. The Percent Effect was 0.171% in assay [7]; -1.39% in assay [8]; 0% in assay [9]; 2.5% in assay [10]; -6.72% in assay [11].

With `c1ccc(-c2ncc(CNC3CCc4ncnn4C3)cn2)cc1` (stereo unspecified), the Percent Effect in assay [1] is -5%; in assay [2], 8.86%; in assay [3], 6.48%; in [4] it was -1.35%; in assay [5], -1.33%; in [6], 9.25%. The Percent Effect in assay [7] was 3.26%; in assay [8] it was -3.68%; in [9], 7.29%; in [10] it was 10.1%; in assay [11], -13.8%.

With `Cc1ccccc1OCCC(=O)OC(C)C(=O)Nc1sccc1C(N)=O` (stereo unspecified), the Percent Effect in assay [1] is -2.66%; in assay [2] it was -2.7%; in assay [3], 6.19%; in assay [4], -3.07%; in assay [5] it was -9.09%; in assay [6], -10.2%. Besides, the Percent Effect was 8.33% in assay [7]; 44.8% in [8]; -15.1% in assay [9]; -16.1% in assay [10]; 15.1% in assay [11].

On to `Cc1cccc(OCCC(=O)N(C)CCNS(C)(=O)=O)c1C`, for which the Percent Effect was -2.9% in [1]; 5.26% in [2]; 8.08% in [3]; 6.9% in assay [4]; -4.58% in [5]; -2.37% in [6]. Moreover, the Percent Effect in assay [7] is 7.96%; in assay [8], 3.29%; in assay [9], 2.13%; in [10], 13%; in assay [11], -5.08%.

In the case of `c1csc(CN2CCO[C@H]3[C@H](OCCN4CCCC4)CC[C@@H]32)n1`, the Percent Effect was -4.05% in assay [1]; 7.79% in [2]; 0.971% in assay [3]; 16% in assay [4]; -0.885% in assay [5]; -57.9% in [6]. The Percent Effect was 8.15% in [7]; 10.2% in [8]; 2.15% in assay [9]; 11.1% in assay [10]; -0.273% in [11].

As for `COc1ccc(OC)c(C(C)Nc2nc3c(C)nn(C)c3c(=O)n2C)c1` (stereo unspecified), the Percent Effect in [1] was -5.58%; in assay [2], -5.2%; in assay [3], 5.05%; in [4] it was 1.13%; in [5], -6.2%; in assay [6] it was -22.1%. Also, the Percent Effect in assay [7] was 14.8%; in [8], 38.9%; in [9] it was -2.15%; in [10] it was -3.7%; in assay [11], -5.55%.
